Test results reported in the supplement of paper PMC6555819.

Legend:
Test in all cases: PBM binding z-score (relative to random genomic background probes); higher = stronger binding; sequences stand for … in GC…GCGATTGACAGCGTAGAATGAAGG
[1] = system: RARb homodimer (NR concentration 270 nM)
Outline: (§1)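 Antibodies against each partner of ligand-free nuclear receptor dimers (one per run) detected binding on custom Agilent 4×180K protein-binding microarrays after 1 h incubation. The double-stranded probes had 34-nt variable regions carrying direct-repeat seeds, single-nucleotide variants, half-site ablations and random human genomic background sequences. Binding z-scores, from regression-normalized fluorescence, use the random background probes as reference.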

[2] = system: RARg:RXRa (NR concentration 270 nM, RXRa partner concentration 90 nM)
Outline: as §1

[3] = system: RARg homodimer (NR concentration 270 nM)
Outline: as §1

[4] = system: RXRa DBDmut IVT, anti-RXR (DBD mutation: RXRa K156A/R161A, NR concentration 90 nM)
Outline: as §1

[5] = system: RXRa homodimer (NR concentration 180 nM)
Outline: as §1

[6] = system: THRa:RXRa (NR concentration 90 nM, RXRa partner concentration 90 nM)
Outline: as §1

[7] = system: THRa homodimer (NR concentration 90 nM)
Outline: as §1

[8] = system: VDR:RXRa (NR concentration 270 nM, RXRa partner concentration 90 nM)
Outline: as §1

[9] = system: VDR homodimer (NR concentration 270 nM)
Outline: as §1

Sequence | PBM binding z-score [1] | PBM binding z-score [2] | PBM binding z-score [3] | PBM binding z-score [4] | PBM binding z-score [5] | PBM binding z-score [6] | PBM binding z-score [7] | PBM binding z-score [8] | PBM binding z-score [9]
CCTAGCAGGCCAAGGTCACTCAAGCATTTCGCTT | 3.82 | 3.82 | 3.92 | 1.05 | 3.51 | 3.66 | 2.88 | 2.88 | 2.2
ATCTCTAAGTAAAGATAGTTCAGTGAATGCAAAT | 0.667 | 0.945 | 0.889 | 0.232 | 0.538 | 0.429 | -0.328 | 0.741 | 0.578
GCTTGTAGATCAACGTTAAGAAAGACTAAGCTAA | -0.408 | -0.256 | -0.209 | 0.0501 | -0.405 | -0.214 | -0.701 | -0.456 | -0.764
GATACAGGGTCAAGGCAAGAGTACGCGTATTGAT | 3.45 | 5.5 | 5.14 | 2.63 | 6.28 | 3.72 | 1.16 | 4.62 | 2.31
CGAACTAGGTCATTGACAGGACAGTCAATAGTAA | 2.6 | 4.51 | 4.14 | 2.45 | 2.29 | 2.83 | 0.652 | 2.29 | 1.07
CCTAGTTGGTCAAGGTCACACGCGCTATAGGTAC | 4.39 | 4.76 | 4.72 | 2.18 | 4.7 | 4.17 | 4.19 | 4.29 | 3.41
TCTAGCAGGCCAGAGGGTCCCTCAAGAGGTACGG | -0.677 | -0.337 | -0.396 | -0.214 | -0.191 | -0.666 | -1.29 | -0.431 | -0.908
CAAACTAGGTCAAGAGGTTAAAGTCCGCTTCCCG | 4.23 | 6.18 | 5.49 | 1.61 | 5.2 | 3.36 | 1.36 | 4.18 | 1.86
CAAACTAGGGCAAAGGTCAAAGTCGAGCCAACCA | 4.68 | 7.57 | 6.04 | 2.02 | 8.18 | 3.87 | 0.591 | 5.41 | 2.25
TCTCGGTGGACACGAAGGTCAGAGCTTTCCAGAG | 3.04 | 2.19 | 1.97 | 0.131 | 1.55 | 1.39 | -0.0519 | 1.02 | -0.0711
GCTTACGGGTCAAAGTTTATAGCATGAATAGAAT | 2.72 | 5.32 | 4.39 | 3.19 | 7.06 | 2.9 | -0.354 | 4.3 | 2.25
CCTAGCTGGCCAATCTGGGTCACTCAAGGCTTGA | 1.72 | 0.659 | 0.818 | -0.0999 | 0.716 | 2.69 | 0.234 | 0.147 | -0.441
CCGAGTAGGTTATGAGGCATTCAGGCAACGGTGA | 0.133 | 0.306 | 0.215 | 0.178 | 0.451 | 0.303 | 0.0556 | -0.286 | 0.0236
CCTCGGAGCACAACAGGAGGTCAGAGCTGCCAGA | 2.86 | 1.9 | 1.65 | -0.138 | 1.74 | 1.91 | 0.301 | 1.32 | 0.485
CAAACTAGGTCATAGAGGTCAAAGTCCGTGCGTA | 5.51 | 6.95 | 7.46 | 3.57 | 7.64 | 4.64 | 2.63 | 7.8 | 7.04
CCTACTGAGCCATTCAGAGGTCATTGATCATATG | 4.08 | 3.93 | 2.95 | 1.66 | 4.41 | 3.21 | 1.58 | 3.96 | 3.71
CGTCAAAGTTCAAGGTGACGTAACAGAAAGCAGC | 4.19 | 5.57 | 6.39 | 4.67 | 4.63 | 3.25 | 1.36 | 3.91 | 3.17
AGTCAAAGTTCATCTAGATAACGTAAGATATGCT | 3.87 | 5.31 | 5.67 | 4.57 | 4.56 | 1.99 | -0.582 | 4.66 | 4.4
GTTTGTAGATCAAGGTTAAGAAAGACTAAGCTAA | 0.79 | 0.774 | 0.839 | 0.638 | 0.913 | 1.44 | 0.453 | 1.03 | 0.645
CCGACTGGGGCAAGGTTACCTTAACGCACAGCCA | 1.27 | 0.881 | 1.11 | -0.49 | 1.1 | 2.07 | 1.66 | -0.0796 | -0.391
CAATCTAGGTCACCGGAAGGTCAAAGTCCGCATG | 5.77 | 8.45 | 7.81 | 1.98 | 7.46 | 4.59 | 3.62 | 6.01 | 4.12
CTACGAAGGTGAACAAGGTCGTTGATTACTATTC | 2.4 | 2.2 | 1.98 | 1.51 | 2.21 | 2.91 | 1.08 | 6.15 | 2.46
GCGACGGGGGCAAAGCAGGTTACCATAAGGTTGG | 2.24 | 3.47 | 3.11 | 2.62 | 2.73 | 4.56 | 1.23 | 3.84 | 2.8
CTCGAAAGGTCGTGCTCAGTTGAGTATACCAAAC | 2.57 | 4.35 | 3.63 | 1.71 | 4.77 | 2.66 | 0.251 | 3.59 | 0.971
